# In all, about 340,000 compounds went through this assay and about 4,500 (1.3%) were called active. Another 5% or so got no clear call; they are omitted. The sample holds actives, similar compounds and a random draw of the others, so the mix is not that of the screen. Calls follow the shape of the dose curve; as a rule, active = well fitted inhibition curve with a large enough effect; inconclusive = small, poorly fitted or top-dose-only effect, or another doubt; inactive = no such curve, though single readings can be large or run the other way.
# Target: DNA polymerase beta (Homo sapiens) (UniProt P06746)
# Experiment: qHTS Assay for Inhibitors of DNA Polymerase Beta
# Conditions: Pol beta primer extension/strand displacement, fluorescence kinetic; series mostly up to 114 µM; activity change, negative = inhibition: at the top concentration
# Method in brief: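 Kinetic readout of DNA synthesis with strand displacement by Pol beta. Compound and 10 nM enzyme sit 15 min at room temperature; 50 nM substrate starts the reaction, read immediately and at 10 min.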
# % is scaled to controls: 0 for no effect and ±100 for the full control effect; potency is read from the fitted curve at half-maximal effect.
SMILES,"activity change, negative = inhibition",Potency
O=C(Cc1ccc(Cl)cc1)NC1CCS(=O)(=O)C1 (configuration not stated),-17.6% (inactive),
O=C(NCc1ccccc1Cl)c1cccn1-c1nnc(N2CCCCC2)s1,-19.8% (inactive),
CCOC(=O)c1c(C)oc2ccc(N(C(=O)c3ccncc3)S(=O)(=O)c3ccc(CC)cc3)cc12,-2.09% (inactive),
COc1ccc(NC(=O)c2sc3nc[nH]c(=O)c3c2C)cc1,2.14% (inactive),
CCC1=C/C(=C\c2ccc3c(c2)OCO3)C(=O)S1,,14.1 µM (active)
O=C(CCN1C(=O)/C(=C/c2cccs2)SC1=S)NNC(=O)c1cccc(O)c1,-8.72% (inactive),
CCOc1cccc2cc(-c3cn4c(n3)sc3cc(C)ccc34)c(=O)oc12,50.3% (inactive),
COC(=O)c1ccc(C2C(C(=O)Nc3ccccc3)=C(C)Nc3nc4ccccc4n32)cc1 (configuration not stated),-9.73% (inactive),
Cc1ccc(/C=N/NC(=O)CSc2nc3ccccc3o2)cc1,,44.7 µM (active)
Cc1nc2sc(C)c(C)n2c(=O)c1S(=O)(=O)NCCc1ccc(Cl)cc1,-2.13% (inactive),
COc1ccc(/C=C2\SC(=S)N(CC(=O)NNC(=O)c3ccncc3)C2=O)cc1,29.9% (inactive),
O=c1/c(=C/c2ccc(CNS(=O)(=O)c3ccccc3)o2)sc2n1CCN=2,,50.1 µM (active)
O=C(Nc1ccc(NC(=O)c2cccs2)cn1)c1ccco1,-8.35% (inactive),
Cc1ccc(-c2nnc(Nc3cccc(Br)c3)c3ccccc23)cc1S(=O)(=O)NCC1CCCO1 (configuration not stated),21.3% (inactive),
CCOc1ccc(N(CC)S(=O)(=O)N2CCCC(C(=O)Nc3ccc(C(C)=O)cc3)C2)cc1 (configuration not stated),4.94% (inactive),
Cc1ccc(-c2cc(C(=O)NN)n[nH]2)o1,-2.94% (inactive),
COc1ccc(N2CCN(S(=O)(=O)CCNC(=O)C(c3ccccc3)c3ccccc3)CC2)cc1,-0.733% (inactive),
O=C(NCCN1C(=O)S/C(=C\c2cccnc2)C1=O)c1cccc(OC(F)F)c1,21.8% (inactive),
COc1ccc(Nc2ncc3c(n2)CCN(C(=O)OC(C)(C)C)C3)cc1,2.37% (inactive),
COc1ccccc1-c1cc2nc(C)c(CCC(=O)O)c(C)n2n1,7.49% (inactive),
COc1ccc(Cl)cc1NC(=O)CCC(=O)c1ccc(C)cc1,0.944% (inactive),

SMILES,"activity change, negative = inhibition",Potency
Cc1ccc2nc(COc3ccccc3NC(=O)Nc3ccc(F)c(Cl)c3)cc(=O)n2c1,2.36% (inactive),
O=c1nc2s/c(=C\c3ccco3)c(=O)n2nc1Cc1ccccc1,,14.1 µM (active)
CSc1nn(Cc2cccc(C)c2)c(N)c1S(=O)(=O)c1ccccc1,-2.02% (inactive),
CCc1cccc(-n2nnc(-c3nsc(NC(=O)c4ccc(C)cc4)n3)c2C)c1,-13.5% (inactive),
COCCN1C=C2C(=O)C(C)(OC(=O)C3CCCC3)C(=O)C=C2C=C1c1ccsc1 (configuration not stated),0.629% (inactive),
Cc1ccc(C)c2sc(NC(=O)c3ccc(S(=O)(=O)N4CCCC4)cc3)nc12,-5.4% (inactive),
Cc1cccc(N2CCN(C(=O)CCSCc3ccccc3F)CC2)c1C,-1.73% (inactive),
COc1ccc(N2CCN(C(=O)CSCc3nc(-c4ccccc4Cl)oc3C)CC2)cc1,-7.35% (inactive),
Cc1ccc(/C=C2\SC(=S)N(CCC(=O)Nc3ccc(O)cc3)C2=O)cc1,2.43% (inactive),
O=c1nc(N/N=C/c2ccco2)cn[nH]1,,11.2 µM (active)
CN=C1S/C(=C\c2c(OC)cc(OC)cc2OC)C(=O)N1C,10.1% (inactive),
Clc1cccc(-n2ncc3c(NCCc4ccccc4)ncnc32)c1,-25.3% (inactive),
CCOC(=O)c1c(C)oc2nc(C)nc(N(CC(C)C)CC(C)C)c12,-0.894% (inactive),
Cc1ccn2c(Nc3ccc4c(c3)OCCO4)c(-c3ccc(C)s3)nc2c1,24.2% (inactive),
CCN(C(=O)CSc1nnc(C)n2c1cc1occc12)c1ccccc1,-23.3% (inactive),
CCCCNC(=O)C1CCCN(c2nnc(C)c3c(C)n(-c4ccc(Cl)cc4)nc23)C1 (configuration not stated),37% (inactive),
O=C(Nc1ccc2nc(SCCOc3ccccc3)sc2c1)c1ccco1,6.94% (inactive),
COC(=O)c1ccccc1NC(=O)C1CCN(S(=O)(=O)c2cc(OC)ccc2OC)CC1,-6.7% (inactive),
O=c1[nH]c(N2CCOCC2)nc2ccccc12,-8.66% (inactive),
Cc1cccc(-n2c(C)cc(/C=N\NC(=O)c3cccs3)c2C)c1,6.08% (inactive),
Cc1ccc2cc(CN(c3ccc(C)c(C)c3)S(C)(=O)=O)c(=O)[nH]c2c1,-21.3% (inactive),

SMILES,"activity change, negative = inhibition",Potency
O=C(CCc1ccccc1)NCCc1cccs1,16.8% (inactive),
Cc1cc(C)c2oc(C(=O)Nc3ccc(S(=O)(=O)N(C)c4ccccc4)cc3)cc(=O)c2c1,26.5% (inactive),
COc1cc(C(=O)OC2CCOC2=O)c([N+](=O)[O-])cc1OC (configuration not stated),2.75% (inactive),
CN=C1S/C(=C\c2ccc(Sc3ccc(Cl)cc3)o2)C(=O)N1C,-12.7% (inactive),
Cc1nnc(NC(=O)CSc2nc3c([nH]c4ccccc43)c(=O)n2-c2cccc(Cl)c2)s1,2.52% (inactive),
CCOC(=O)c1cc(-c2ccccc2)n(CCC(=O)Nc2ccccc2CC)c1C,0.554% (inactive),
Cc1ccc(-n2nc3ccc(NC(=O)/C=C/c4ccco4)cc3n2)cc1C,,44.7 µM (active)
CCc1ccc(NC(=O)N2CCN(C(=O)c3nsc4ccccc34)CC2)cc1,40.9% (inactive),
Cc1cc([N+](=O)[O-])ccc1NC(=O)c1ccc(NC(=O)C(C)C)cc1,18.3% (inactive),
Cc1nnc(SCC2=C(C(=O)O)N3C(=O)C(NC(=O)Cn4nc(C)c(Cl)c4C)C3SC2)s1 (configuration not stated),,39.8 µM (active)
O=C(COC(=O)c1ccc(F)cc1F)Nc1ncccn1,,35.5 µM (active)
CCC(C)NC(=O)CSC1=Nc2ccccc2C2=NC(CCC(=O)NCc3ccco3)C(=O)N12 (configuration not stated),11.3% (inactive),
O=C(c1ccc(O)cc1)c1ccc(C(=O)O)c(C(=O)O)c1,,35.5 µM (active)
CCn1c(SCC(=O)NCc2ccco2)nnc1-c1ccc(N)cc1,3.21% (inactive),
COc1ccc(CC(=O)Nc2nnc3n2CCS3)cc1OC,4.66% (inactive),
COc1ccc(-c2cc(=O)c3c(O)cc(O[C@@H]4O[C@H](CO[C@@H]5O[C@@H](C)[C@H](O)[C@@H](O)[C@H]5O)[C@@H](O)[C@H](O)[C@H]4O)cc3o2)cc1O,,25.1 µM (active)
COc1ccc(/C=C2\SC(=S)N(CCC(=O)Nc3cccc(C(=O)O)c3)C2=O)cc1OC,,70.8 µM (active)
COc1cccc(C(=O)Nc2ccc(-c3cc(C(F)(F)F)nn3-c3ccccc3)cc2)c1,10.5% (inactive),
CC(Nc1ccc(-c2nc(-c3ccco3)no2)cc1[N+](=O)[O-])c1ccccc1 (configuration not stated),,20 µM (active)
Cc1cc(C)cc(NC(=O)c2cnc3sc(N4CCCC4)nn3c2=O)c1,-0.911% (inactive),

# Source: PubChem BioAssay AID485314 (National Center for Advancing Translational Sciences (NCATS), 2010)
